# Laboratory results: PubChem BioAssay (NCI)
# About 83,000 compounds went through this panel and 20% of them were active in at least one assay; those are over-represented in the sample as a whole.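 Note: values are percent growth. 100 is the growth of untreated cells, values between 100 and 0 indicate rising inhibition; between -100 and 0 indicates cell death.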 The source made the active and inactive calls. How the source made its calls: active means growth percent below 10; inactive means the rest.
# Tested on: HL-60(TB) leukemia
# Assay: NCI-60 one-dose screen, 48 h (100 = growth as untreated, 0 = no growth, -100 = all killed)
# Details: 10 µM unless noted
row,SMILES,growth
1,Cc1nc2cc(Nc3nc(Nc4ccc(F)cc4)nc(-c4cccs4)n3)ccc2n1Cc1ccccc1,28.1% (inactive)
2,COc1ccc(-c2nn(-c3ccccc3)cc2/C=C/C(=O)NNC(=O)Nc2ccc(C)cc2)cc1,90.5% (inactive)
3,COc1ccc(Nc2c3ccccc3nc3ccccc23)cc1,12.8% (inactive)
4,Cc1ccc(S(=O)(=O)NC(CCC(=O)Nc2ccc(Cl)cc2)C(=O)Nc2ccc(Cl)cc2)cc1 (stereo not given),24.1% (inactive)
5,Cc1nn(-c2nc3ccccc3[nH]2)c2c1C(c1ccc(O)cc1)CC(=O)N2 (stereo not given),82.1% (inactive)
6,CCN1C(=O)C2(Nc3ccccc3S2)c2cc(C)ccc21 (stereo not given),118% (inactive)
7,C#CC(F)(F)[C@]1(O)CC[C@H]2[C@@H]3CCC4=CC(=O)CCC4=C3[C@@H](c3ccc(C4CC4)cc3)C[C@@]21C,-61.1% (active)
8,CCc1nc(C)cn1C(=O)OCc1nc2nc(Cl)nc(N3CCOCC3)c2[nH]1,-23.1% (active)
9,COc1ccc(-c2nn(-c3cccc(NC(=O)c4ccc(N5CCOCC5)c(C(F)(F)F)c4)c3)cc2-c2ccncc2)cc1Cl,38.1% (inactive)
10,CC1(O)COCCCCOc2c(CN)cccc2NC(=O)c2nc(cnc2N)-c2ccc(cc2)S(=O)(=O)C(C)(C)C1 (stereo not given),-54.7% (active)
11,Nc1cc(NN=C(c2ccc(O)cc2)c2ccc(O)cc2)c([N+](=O)[O-])cc1[N+](=O)[O-],66.4% (inactive)
12,CC(C)(C)c1[nH]nc2c1C(c1cc3ccccc3[nH]c1=O)Nc1cc(C(=O)Nc3ccc(Cl)cc3)ccc1N2 (stereo not given),55.9% (inactive)
13,Cc1cc(Cl)ccc1Nc1nc(C(F)(F)F)ccc1C(=O)N/N=C/c1ccc(N(C)C)cc1,12.4% (inactive)
14,CNc1nc(NC)c2cn[nH]c2n1,103% (inactive)
15,O=c1cc(-c2ccc(OCc3ccccc3)cc2)oc2c(I)c(OCc3ccccc3)cc(OCc3ccccc3)c12,117% (inactive)
16,COc1ccc(-c2nc3c(c(=O)n2C(C)=O)C(c2ccc(Cl)cc2)c2sc4c(Cl)cccc4c2O3)cc1 (stereo not given),-14% (active)
17,COc1ccc(Nc2nc(SC)nc(-c3cccc([N+](=O)[O-])c3)c2C#N)cc1,112% (inactive)
18,O=C(Cc1csc2nc(-c3ccc(Cl)cc3)cn12)N/N=C/c1ccccc1O,-3.5% (active)
19,c1ccc(Cn2cc(-c3nc4ccccc4s3)c3cccnc32)cc1,115% (inactive)
20,Oc1c(Cl)cc(Cl)cc1C(c1cc(Cl)cc(Cl)c1O)C(Cl)(Cl)Cl,1.53% (active)

row,SMILES,growth
1,Cc1ccc(NC(=O)N2CCCCC2)cc1[N+](=O)[O-],104% (inactive)
2,C=CCOc1ccc(Cl)cc1Cl,20.5% (inactive)
3,O=C(C(=O)N1CCCC1)c1cn(CCCn2cc(C(=O)C(=O)N3CCCC3)c3cc(Br)ccc32)c2ccc(Br)cc12,86.5% (inactive)
4,O=C(CSCC(=O)N/N=C/c1ccccc1O)N/N=C\c1ccccc1O,-32.8% (active)
5,CCCCCCCCCCC(C[N+](C)(C)C/C=C/c1ccccc1)C(O)c1ccccc1 (stereo not given),-48.9% (active)
6,COc1cccc(/C(C)=N/NC(=O)CSc2nc3ccccc3c(=O)n2CCc2ccc(S(N)(=O)=O)cc2)c1,58.5% (inactive)
7,C=CCSSc1ncnc2c1ncn2C1OC(CO)C(O)C1O (stereo not given),21.5% (inactive)
8,CCOC(=O)[C@@H]1CCCN(S(=O)(=O)c2ccc(S(=O)(=O)N(CC)CC)c(F)c2)C1,81.4% (inactive)
9,NCCNc1nc2ccccc2c2c(=O)c3cc(F)cc(Cl)c3sc12,-42.8% (active)
10,COC(=O)[C@]12CC[C@@H](C)[C@H](C)[C@@H]1C1=CC[C@@H]3[C@@](C)(CC#N)C4=C(C[C@@]3(C)[C@]1(C)CC2)OC[C@]4(C)C=O,-10.8% (active)
11,O=C1CC(c2ccc3c(c2)OCO3)Nc2cc3c(cc21)OCO3 (stereo not given),-22.9% (active)
12,CN1C(=O)C(=Cc2coc3ccc(Br)cc3c2=O)C(=O)N(C)C1=O,111% (inactive)
13,COc1cnc2c(c1)C(=O)c1c-2n(CCCN2CCOCC2)c(=O)c2cc(Cl)ccc12,-4.61% (active)
14,CNC1=C([N+](=O)[O-])C(c2ccc(OC)cc2)C(C#N)=C(c2cccs2)O1 (stereo not given),99.5% (inactive)
15,CC(C)[C@@H](C)/C=C/[C@@H](C)[C@H]1CCC2=C3C=CC4=CC(=O)CC[C@]4(C)[C@H]3CC[C@@]21C,93.9% (inactive)
16,CCn1c(SCc2ccc(C)cc2)nnc1-c1nn(-c2ccc(Cl)cc2Cl)c(-c2ccc(Cl)cc2)c1C,-13.1% (active)
17,CCOC(=O)c1sc(-c2ccc(OS(=O)(=O)C[C@]34CCC(CC3=O)C4(C)C)c(C=O)c2)nc1C,-5% (active)
18,COc1ccc(S(=O)(=O)N2CCN(C)CC2)cc1NC(=O)c1[nH]c(C)c2c1CCCCC2=O,8.16% (active)
19,S=c1[nH]c2cc(Cl)ccc2s1,97.4% (inactive)
20,CNC(=S)NNC(=O)C1CC1,73.3% (inactive)
